PubChem BioAssay (NCATS)
Results filed as inconclusive are left out. A call without a number means that no potency is given here. Active and inactive are the calls of the source. Calls follow the shape of the dose curve; as a rule, active = well fitted inhibition curve with a large enough effect; inconclusive = small, poorly fitted or top-dose-only effect; inactive = no such curve, though single readings can be large or run the other way. *1 amine or outer side, *2 acyl side, *3 side chain or, on linkers, in order; H or OH if unused. Where a SMILES comes first, the peptide text is derived from it. Bridges are numbered along the chain shown (N, C = ends). [ ]: non-standard residue; d: D form. The star is where a group is joined. pTerphenylCO(4''-OnC5H11) = CCCCCOc1ccc(-c2ccc(-c3ccc(C(=O)*)cc3)cc2)cc1; Orn(4R-OH,5R-OH) = O=C([C@H](C[C@@H](O)[C@@H](O)N[*:3])N[*:1])[*:2]; hTyr(3S-OH,4S-OH) = N[C@H](C(=O)O)[C@H](O)[C@@H](O)c1ccc(O)cc1; Pro(3S-OH,4S-Me) = C[C@H]1CN[C@H](C(=O)O)[C@H]1O; Hyp = O=C(O)[C@@H]1C[C@@H](O)CN1; Cbz = O=C(OCc1ccccc1)*; CH2Cl = ClC*

Experiments:
[1] = tested on: Zika virus NS2B-NS3 protease (unlinked complex); assay: Primary screen GU Rhodamine qHTS for Zika virus inhibitors: Unlinked NS2B-NS3 protease assay (AID 1347159); also: nearly all actives have a fitted effect of over 60% in size
Summary of the method: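 Buffer 10 mM Tris-HCl pH 8.0, 0.01% Tween 20. Unlinked protease 25 nM; compound preincubation 15 min, RT, protected from light. Substrate Rhod110, 1.5 microM; ~15% conversion in 15 min.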

[2] = tested on: Zika virus NS2B-NS3 protease (linked construct); assay: Primary screen NINDS Rhodamine qHTS for Zika virus inhibitors (AID 1347160); also: nearly all actives have a fitted effect of over 55% in size
Summary of the method: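 Aprotinin served as in-plate control. Conditions: 25 nM linked NS2B-NS3, pH 8.0 Tris buffer, titrated compounds, 15 min preincubation and 15 min reaction with 1.5 microM Rhod110 substrate at room temperature.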
Potency is read from the fitted curve at half-maximal effect.

SMILES | Potency [1] | Potency [2]
C=C1C(OC2OC(CO)C(O)C(O)C2O)CC2C(C)(C)C(O)CCC2(C)C1CC/C(C)=C\COC(=O)CC(=O)O (stereo unspecified) | inactive | inactive
CCOc1nc(NC(=O)Cc2cc(OC)ccc2OC)cc(N)c1C#N | inactive | inactive
CC1(C(=O)Nc2ccc(F)nc2)CCCN1c1nc(Nc2cc(C3CC3)[nH]n2)c2cccn2n1 (stereo unspecified) | inactive | inactive
CC(C)=C[C@@H]1[C@H](CO[C@@H]2O[C@H](CO)[C@@H](O)[C@H](O)[C@H]2O)C1(C)C | inactive | inactive
Cc1cc(-c2ncc(-c3cccnc3)cc2/C=C/c2ccccc2)cnc1-c1cccnc1 | inactive | inactive
N#Cc1cnc2c(Cl)cc(NCc3cn(CCN4CCCCCC4)nn3)cc2c1Nc1ccc(F)c(Cl)c1 | inactive | inactive
O=C(c1ccccn1)N(Cc1cccs1)C1(C(=O)NC2CCCCC2)CCCCC1 | inactive | inactive
C=CS(=O)(=O)NC1CCN(C(=O)CNc2cc(I)c(Cl)cc2OC)CC1 | inactive | inactive
OC(c1ccc(-c2ccc(CN3CCN(Cc4ccncc4)CC3)cc2)c(F)c1)(C(F)(F)F)C(F)(F)F | inactive | inactive
CC(C)C[C@H](NC(=O)CNC(=O)OCc1ccccc1)C(=O)N[C@@H](Cc1ccccc1)C(=O)CCl (Cbz-Gly-Leu-Phe-CH2Cl) | inactive | inactive
O=c1[nH]c2ccc(C#CCN3CCC(Cc4ccccc4)CC3)cc2[nH]1 | inactive | inactive
COc1cc2c(cc1-c1c(C)noc1C)ncc1[nH]c(=O)n(C(C)c3ccccn3)c12 (stereo unspecified) | inactive | inactive
COc1nc2ccc(Br)cc2cc1[C@@H](c1ccccc1)[C@@](O)(CCN(C)C)c1cccc2ccccc12 | inactive | inactive
C=CC1(C)CC(O)C(C(=C)C(=O)OC)C(O)C1C(=C)CO (stereo unspecified) | inactive | inactive
Oc1cccc(C2NC(=S)Nc3cccc(F)c32)c1 (stereo unspecified) | inactive | inactive
C=CC(=O)Nc1cccc(Nc2nc(Nc3ccc(NC4CN(CCF)C4)cc3OC)ncc2C(F)(F)F)c1 | inactive | inactive
CC1(C)CCCC2(C)C1C(=O)C=C(C(=O)O)C2(O)C(=O)O (stereo unspecified) | inactive | inactive
CCCNCCc1ccc(NS(=O)(=O)c2ccc(OC(F)(F)F)cc2)cc1 | inactive | inactive
COc1cc2ncnc(Oc3ccc(CC(=O)Nc4cnn(C(C)C)c4)cc3)c2cc1OC | inactive | inactive
C/C=C\NC(=O)C1NC(=O)C(CC(N)=O)NC(=O)C(NC(=O)C(=O)C(C)CC)Cc2ccc(O)c(c2)-c2cccc3c2NC(=O)C3(O)C1O (stereo unspecified) | inactive | inactive
C=C(C(=O)O[C@H]1C/C(C)=C/CC/C(CO)=C/[C@H]2OC(=O)C(=C)[C@H]12)C(O)CO (stereo partly specified) | inactive | inactive
N#Cc1ccc(O[C@@H]2c3ccccc3C[C@H]2N2CCC[C@@H](N)C2)c(Cl)c1 | inactive | inactive
CNC(C)C(=O)NC(C(=O)N1CCCC1C(=O)Nc1snnc1-c1ccccc1)C1CCCCC1 (stereo unspecified) | inactive | inactive

SMILES | Potency [1] | Potency [2]
CCN1C(C)(C)CC(Oc2ccc(C(=O)Nc3ccc(NC(=O)Nc4cc(C(C)(C)C)on4)cc3)nc2)CC1(C)C | inactive | inactive
O=C(NCCN1CCOCC1)c1cc2c(Oc3ccc(NC(=O)C4(C(=O)Nc5ccc(F)cc5)CC4)cc3)ccnc2[nH]1 | inactive | inactive
NS(=O)(=O)c1ccc(N2CCN(CC[C@@H]3OCCc4ccccc43)CC2)cc1 | inactive | inactive
COc1ccccc1-c1ccc(-c2cn(C(=O)N3CCCCC3Cc3ccccc3)nn2)cc1 (stereo unspecified) | inactive | inactive
C/C1=C/CCC2=CC(OC2=O)C(C)(C)/C=C/C1=O (stereo unspecified) | inactive | inactive
CCCCCOc1ccc(-c2ccc(-c3ccc(C(=O)N[C@H]4C[C@@H](O)[C@@H](O)NC(=O)[C@@H]5[C@@H](O)[C@@H](C)CN5C(=O)[C@H]([C@@H](C)O)NC(=O)[C@H]([C@H](O)[C@@H](O)c5ccc(O)cc5)NC(=O)[C@@H]5C[C@@H](O)CN5C(=O)[C@H]([C@@H](C)O)NC4=O)cc3)cc2)cc1 ({pTerphenylCO(4''-OnC5H11)}-[Orn(4R-OH,5R-OH)]T[Hyp][hTyr(3S-OH,4S-OH)]T[Pro(3S-OH,4S-Me)]; lactam 1-C) | 31.6 µM (active) | inactive
Cn1c(=O)c(F)c(Nc2ccc(I)cc2F)c2c(=O)n(CC(O)CO)cnc21 (stereo unspecified) | inactive | inactive
COc1cc(Br)c(S(=O)(=O)Nc2ccc(Cl)c(O[C@@H]3CCN(C)C3)c2)cc1OC | inactive | inactive
O=C(NO)c1cnc(N2CCN(S(=O)(=O)c3ccc4ccccc4c3)CC2)nc1 | inactive | inactive
C[C@@H]1O[C@@H](O[C@H]2CC[C@@]3(C)C(CC[C@]4(C)C3CC=C3[C@@H]5CC(C)(C)CC[C@]5(C(=O)O[C@@H]5O[C@H](CO)[C@@H](O)[C@H](O)[C@H]5O)CC[C@]34C)[C@]2(C)CO)[C@H](O)[C@H](O[C@@H]2O[C@H](CO)[C@@H](O)[C@H](O)[C@H]2O)[C@H]1O (stereo partly specified) | inactive | inactive
COc1cc(CN(CCN)C(=O)c2cccs2)ccc1OCc1ccccc1 | inactive | inactive
CC(C)C[C@@H]1NC(=O)[C@@H]2C[C@@]34C[C@@H]5[C@@]6(C)CCCC(C)(C)C6CC[C@@]5(C)N(c5ccccc53)[C@H]4N2C1=O (stereo partly specified) | inactive | inactive
C=C1CCC2C(C)(C(=O)O)CCCC2(C)C1CCC1=CCOC1=O (stereo unspecified) | inactive | inactive
COCc1c(Cl)ccc2c1CC[C@H]2c1ncc[nH]1 | inactive | inactive
Cc1onc(-c2ccccc2)c1C(=O)N1CCN(c2ccc([N+](=O)[O-])cc2Cl)CC1 | inactive | inactive
CN1CCN(C2=Nc3ccccc3Nc3ccc(Cl)cc32)CC1 | inactive | inactive
C#CC(=O)N(c1ccc(OC)cc1OC)C(C(=O)NCC(=O)OCC)c1cccs1 (stereo unspecified) | inactive | inactive
Cn1cc(-c2cnn3c(N)c(Br)c([C@@H]4CCCNC4)nc23)cn1 | inactive | inactive
O=C(NCCCn1ccnc1)c1cc(-c2ccco2)on1 | inactive | inactive
O=C(CSc1nc2ccccc2c(=O)n1-c1ccccc1)Nc1ccc2c(c1)CCC2 | inactive | inactive
C/C(=C/C=C\C=C\Cc1cnco1)[C@@H](O)C(C)(C)C(N)=O | inactive | inactive
OC1CCC(Nc2nc(-c3ccccc3)nc3[nH]ccc23)CC1 (stereo unspecified) | inactive | inactive
CC(=O)NCc1cccc(OC[C@@H](O)CNCCc2ccc(NS(=O)(=O)c3ccccc3)cc2)c1 | inactive | inactive

SMILES | Potency [1] | Potency [2]
C[C@@H]1C[C@H](C)CN(CCC(=O)Nc2ccc(Br)cc2)C1 | inactive | inactive
C[C@H]1CC[C@@]2(OC1)O[C@H]1CC3[C@@H]4CC[C@@H]5C[C@@H](O[C@@H]6O[C@H](CO)[C@@H](O[C@@H]7O[C@@H](C)[C@H](O)[C@@H](O)[C@H]7O)[C@H](O)[C@H]6O[C@@H]6O[C@H](CO)[C@@H](O)[C@H](O)[C@H]6O)CC[C@]5(C)C4CC[C@]3(C)[C@H]1[C@@H]2C (stereo partly specified) | inactive | inactive
Cc1ccnc(NC(=O)C(C)c2cccc(C(=O)c3ccccc3)c2)c1 (stereo unspecified) | inactive | inactive
CN(C)C(=O)Nc1cc(-c2ccccc2)ccc1N(C)C | inactive | inactive
O=C(NCCCNC(=O)c1ccc[nH]c1=O)c1cc(-c2ccccc2)on1 | inactive | inactive
C[C@@H](N[C@H]1CCCC[C@@H]1NC(=O)c1ccc(Cl)cc1)c1cccc2ccccc12 | inactive | inactive
C=CC(=O)N1CCC[C@@H](n2nc(-c3cccc(C(=O)Nc4ccc(C(C)C)c(C)c4)c3)c3c(N)ncnc32)C1 | inactive | inactive
Cn1ncc(Cl)c1-c1cc(C(=O)N[C@H](CN)Cc2ccc(F)c(F)c2)sc1Cl | inactive | inactive
C/C1=C\[C@@H](C)C[C@@H](C)[C@@H](Cc2cnco2)OC(=O)/C(C)=C/[C@@H](C)C[C@@H](C)[C@@H](Cc2cnco2)OC1=O | inactive | inactive
CCCC(=O)C1(c2ccccc2)CCN(C(=O)[C@@H](Cc2ccc(OC)cc2)NC(=O)[C@@H](N)Cc2cncn2C)CC1 | inactive | inactive
CCn1c(=O)c(-c2ccc(Cl)cc2Cl)cc2cnc(Nc3ccc(N4CCNCC4)c(F)c3)nc21 | inactive | inactive
CC1(C)CCC2(C(=O)OC3OC(COC4OC(CO)C(O)C(O)C4O)C(O)C(O)C3O)CCC3(C)C(=CCC4C5(C)CCC(OC6OCC(O)C(O)C6O)C(C)(C)C5CCC43C)C2C1O (stereo unspecified) | inactive | inactive
CCOc1ccc(-n2c(C(C)N(Cc3cccnc3)C(=O)Cc3ccc(F)c(C(F)(F)F)c3)nc3ncccc3c2=O)cc1 (stereo unspecified) | inactive | inactive
C[C@@H](c1ccc2nccn2c1)n1nnc2ncc(-c3cnn(C)c3)nc21 | inactive | inactive
CC(NCCCc1cccc(C(F)(F)F)c1)c1cccc2ccccc12 (stereo unspecified) | inactive | inactive
C=C1C(=O)O[C@@H]2C[C@@]3(C)C[C@@H](O)C[C@H](C)C3=C[C@H]12 | inactive | inactive
OC1C=C2C3CN(Cc4cc5c(cc43)OCO5)C2CC1O (stereo unspecified) | inactive | inactive
O=C([C@@H](Cc1cccc(C(F)(F)F)c1)NS(=O)(=O)c1cc(F)c2c(c1)CCNC2)N1CCCC1 | inactive | inactive
COc1cccc(-c2cc(F)ccc2C2Cc3nc(N)nc(C)c3C(=O)N2)n1 (stereo unspecified) | inactive | inactive
CC1OC2OC(=O)C3(C)CC4C5(CO5)C5=CC(=O)OC(C)(C)C5=CC(=O)C4(C)C(C1=O)C23 (stereo unspecified) | 15.8 µM (active) | 12.6 µM (active)
C[C@H](CN(C)C)Oc1nc(Nc2cc3cccc(Cl)c3cn2)cnc1C#N | inactive | inactive
Cc1ccc(S(=O)(=O)NCc2ccc(C(=O)NCCN(Cc3ccccc3)C(C)C)cc2)cc1 | inactive | inactive
